# The sample as a whole holds a higher share of the strongest signals than the screen did.
# B1: Pwp7 (Candida glabrata) (protein)
# chain: MGSSHHHHHHSSGLVPRGSHMASKNPVDFPNLCQYPNLDGAVAGFDTEIYNADPSILINFSLWPILQFPKEWHKTIGRAITTQTNFKLPASDTTLFGVSIPTQNILIEFRGYFIPPKSGTYTFALYLTDDGSAMFLGNDAAFPCGNITSWSNPTNDQVSVSDYDPKKKTLTVYMVAGVAYPLRIAYYNREKGGSLTASFVDPDGLTHSDWNGYIWTLPSCDNCKYS
# Key:
# Assay in all cases: glycan array binding signal (z-score within array); higher = stronger binding
# Settings in all cases: glycan notation: IUPAC condensed, linker removed
# [1] = target: Fuc(a1-2)Gal(b1-3)GalNAc(b1-3)Gal
# Outline: (§1)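 The binding signal is a Z-score computed within each array. Data were drawn from 3228 arrays in the Consortium for Functional Glycomics database, restricted to those with a known protein sequence. Scores were averaged over arrays of the same protein sequence at different concentrations or buffers, and over linkers, and negative values can be taken as non-binding.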
# [2] = target: Fuc(a1-2)Gal(b1-3)[Fuc(a1-4)]GlcNAc
# Outline: as §1
# Fuc(a1-2)Gal(b1-4)Glc = target: Fuc(a1-2)Gal(b1-4)Glc
# Outline: as §1
# [3] = target: Fuc(a1-2)Gal(b1-4)GlcNAc(b1-3)Gal(b1-4)GlcNAc(b1-3)Gal(b1-4)GlcNAc
# Outline: as §1
# [4] = target: Fuc(a1-2)[Gal(a1-3)]Gal(b1-3)GlcNAc(b1-6)GalNAc
# Outline: as §1
# [5] = target: Fuc(a1-3)[Gal(b1-4)]Glc6S
# Outline: as §1
# [6] = target: Fuc(a1-3)[Gal(b1-4)]GlcNAc(b1-2)Man(a1-3)[Fuc(a1-3)[Gal(b1-4)]GlcNAc(b1-2)Man(a1-6)]Man(b1-4)GlcNAc(b1-4)[Fuc(a1-6)]GlcNAc
# Outline: as §1
# [7] = target: Fuc(a1-3)[Gal(b1-4)]GlcNAc(b1-6)GalNAc
# Outline: as §1
# Gal(b1-3)Gal(b1-4)GlcNAc = target: Gal(b1-3)Gal(b1-4)GlcNAc
# Outline: as §1
# [8] = target: Gal(b1-4)GlcNAc(b1-2)Man(a1-6)Man(b1-4)GlcNAc(b1-4)GlcNAc
# Outline: as §1
# [9] = target: Gal(b1-4)GlcNAc(b1-3)Gal(b1-4)GlcNAc(b1-2)[Gal(b1-4)GlcNAc(b1-3)Gal(b1-4)GlcNAc(b1-6)]Man(a1-6)[Gal(b1-4)GlcNAc(b1-3)Gal(b1-4)GlcNAc(b1-2)Man(a1-3)]Man(b1-4)GlcNAc(b1-4)GlcNAc
# Outline: as §1
# [10] = target: Gal(b1-4)GlcNAc(b1-3)Gal(b1-4)GlcNAc(b1-2)[Gal(b1-4)GlcNAc(b1-3)Gal(b1-4)GlcNAc(b1-6)]Man(a1-6)[Gal(b1-4)GlcNAc(b1-3)Gal(b1-4)GlcNAc(b1-2)Man(a1-3)]Man(b1-4)GlcNAc(b1-4)[Fuc(a1-6)]GlcNAc
# Outline: as §1
# [11] = target: Gal(b1-4)GlcNAc(b1-3)Gal(b1-4)GlcNAc(b1-3)Gal(b1-4)GlcNAc(b1-3)Gal(b1-4)GlcNAc(b1-3)Gal(b1-4)GlcNAc(b1-2)Man(a1-3)[Gal(b1-4)GlcNAc(b1-3)Gal(b1-4)GlcNAc(b1-3)Gal(b1-4)GlcNAc(b1-3)Gal(b1-4)GlcNAc(b1-3)Gal(b1-4)GlcNAc(b1-2)Man(a1-6)]Man(b1-4)GlcNAc(b1-4)[Fuc(a1-6)]GlcNAc
# Outline: as §1
# [12] = target: Gal(b1-4)GlcNAc(b1-3)Gal(b1-4)GlcNAc(b1-3)[Gal(b1-4)GlcNAc(b1-3)Gal(b1-4)GlcNAc(b1-6)]GalNAc
# Outline: as §1
# [13] = target: Gal3S(b1-4)[Fuc(a1-3)]GlcNAc6S
# Outline: as §1
# [14] = target: GalNAc(b1-4)GlcNAc(b1-2)Man(a1-3)[GalNAc(b1-4)GlcNAc(b1-2)Man(a1-6)]Man(b1-4)GlcNAc(b1-4)GlcNAc
# Outline: as §1
# [15] = target: GalNAc(b1-4)GlcNAc(b1-3)GalNAc(b1-4)GlcNAc
# Outline: as §1
# [16] = target: Glc(a1-6)Glc(a1-6)Glc(a1-6)Glc
# Outline: as §1
# [17] = target: GlcNAc(b1-3)Gal(b1-4)GlcNAc(b1-3)Gal(b1-4)GlcNAc(b1-3)Gal(b1-4)GlcNAc(b1-3)Gal(b1-4)GlcNAc(b1-2)Man(a1-3)[GlcNAc(b1-3)Gal(b1-4)GlcNAc(b1-3)Gal(b1-4)GlcNAc(b1-3)Gal(b1-4)GlcNAc(b1-3)Gal(b1-4)GlcNAc(b1-2)Man(a1-6)]Man(b1-4)GlcNAc(b1-4)[Fuc(a1-6)]GlcNAc
# Outline: as §1
# [18] = target: GlcNAc(b1-3)Gal(b1-4)GlcNAc(b1-3)GalNAc
# Outline: as §1
# GlcNAc(b1-3)GalNAc = target: GlcNAc(b1-3)GalNAc
# Outline: as §1
# GlcNAc(b1-3)Man = target: GlcNAc(b1-3)Man
# Outline: as §1
# [19] = target: GlcNAc(b1-3)[GlcNAc(b1-4)][GlcNAc(b1-6)]GlcNAc
# Outline: as §1
# Kdn(a2-6)Gal(b1-4)GlcNAc = target: Kdn(a2-6)Gal(b1-4)GlcNAc
# Outline: as §1
# [20] = target: Man(a1-2)Man(a1-6)[Man(a1-3)]Man(a1-6)[Man(a1-2)Man(a1-2)Man(a1-3)]Man
# Outline: as §1
# [21] = target: Man(a1-2)Man(a1-6)[Man(a1-3)]Man(a1-6)[Man(a1-2)Man(a1-2)Man(a1-3)]Man(b1-4)GlcNAc(b1-4)GlcNAc
# Outline: as §1
# [22] = target: Man(a1-3)[Man(a1-6)]Man(a1-6)[Man(a1-2)Man(a1-3)]Man(b1-4)GlcNAc(b1-4)GlcNAc
# Outline: as §1
# [23] = target: Man(a1-3)[Man(a1-6)]Man(a1-6)[Man(a1-3)]Man
# Outline: as §1
# [24] = target: Neu5Ac(a2-3)Gal(b1-3)GlcNAc
# Outline: as §1
# [25] = target: Neu5Ac(a2-3)Gal(b1-3)GlcNAc(b1-2)Man
# Outline: as §1
# [26] = target: Neu5Ac(a2-3)Gal(b1-4)GlcNAc(b1-2)Man(a1-3)[Neu5Ac(a2-3)Gal(b1-4)GlcNAc(b1-2)Man(a1-6)]Man(b1-4)GlcNAc(b1-4)GlcNAc
# Outline: as §1
# [27] = target: Neu5Ac(a2-3)Gal(b1-4)GlcNAc(b1-2)[Neu5Ac(a2-3)Gal(b1-4)GlcNAc(b1-6)]Man(a1-6)[Neu5Ac(a2-3)Gal(b1-4)GlcNAc(b1-2)Man(a1-3)][GlcNAc(b1-4)]Man(b1-4)GlcNAc(b1-4)GlcNAc
# Outline: as §1
# [28] = target: Neu5Ac(a2-3)Gal(b1-4)GlcNAc(b1-3)GalNAc
# Outline: as §1
# [29] = target: Neu5Ac(a2-3)Gal(b1-4)GlcNAc(b1-3)[Neu5Ac(a2-3)Gal(b1-4)GlcNAc(b1-6)]GalNAc
# Outline: as §1
# [30] = target: Neu5Ac(a2-3)Gal(b1-4)GlcNAc(b1-6)[Gal(b1-3)]GalNAc
# Outline: as §1
# [31] = target: Neu5Ac(a2-3)Gal(b1-4)[Fuc(a1-3)]GlcNAc(b1-3)Gal
# Outline: as §1
# [32] = target: Neu5Ac(a2-6)Gal(b1-4)GlcNAc(b1-2)Man(a1-3)[Neu5Ac(a2-6)Gal(b1-4)GlcNAc(b1-2)Man(a1-6)]Man(b1-4)GlcNAc(b1-4)GlcNAc
# Outline: as §1
# [33] = target: Neu5Ac(a2-6)Gal(b1-4)GlcNAc(b1-3)Gal(b1-4)GlcNAc(b1-3)Gal(b1-4)GlcNAc(b1-2)Man(a1-3)[Neu5Ac(a2-6)Gal(b1-4)GlcNAc(b1-3)Gal(b1-4)GlcNAc(b1-3)Gal(b1-4)GlcNAc(b1-2)Man(a1-6)]GalNAc
# Outline: as §1
# [34] = target: Neu5Ac(a2-6)Gal(b1-4)GlcNAc(b1-3)Gal(b1-4)GlcNAc(b1-3)GalNAc
# Outline: as §1
# [35] = target: Neu5Ac(a2-6)Gal(b1-4)GlcNAc(b1-3)Gal(b1-4)[Fuc(a1-3)]GlcNAc(b1-3)Gal(b1-4)[Fuc(a1-3)]GlcNAc
# Outline: as §1
# Neu5Ac(b2-6)GalNAc = target: Neu5Ac(b2-6)GalNAc
# Outline: as §1
# [36] = target: Neu5Gc(a2-8)Neu5Gc(a2-3)Gal(b1-4)GlcNAc
# Outline: as §1
binder,measurement,setting,value
B1,glycan array binding signal (z-score),[1],-0.017
same,glycan array binding signal (z-score),[2],-0.614
same,glycan array binding signal (z-score),Fuc(a1-2)Gal(b1-4)Glc,-0.416
same,glycan array binding signal (z-score),[3],-0.218
same,glycan array binding signal (z-score),[4],0.673
same,glycan array binding signal (z-score),[5],2.63
same,glycan array binding signal (z-score),[6],-0.531
same,glycan array binding signal (z-score),[7],-0.313
same,glycan array binding signal (z-score),Gal(b1-3)Gal(b1-4)GlcNAc,-0.059
same,glycan array binding signal (z-score),[8],0.711
same,glycan array binding signal (z-score),[9],4.75
same,glycan array binding signal (z-score),[10],0.752
same,glycan array binding signal (z-score),[11],2.19
same,glycan array binding signal (z-score),[12],2.23
same,glycan array binding signal (z-score),[13],-0.723
same,glycan array binding signal (z-score),[14],2.13
same,glycan array binding signal (z-score),[15],-0.44
same,glycan array binding signal (z-score),[16],1.4
same,glycan array binding signal (z-score),[17],2.91
same,glycan array binding signal (z-score),[18],2.79
same,glycan array binding signal (z-score),GlcNAc(b1-3)GalNAc,-0.079
same,glycan array binding signal (z-score),GlcNAc(b1-3)Man,-0.272
same,glycan array binding signal (z-score),[19],-1.58
same,glycan array binding signal (z-score),Kdn(a2-6)Gal(b1-4)GlcNAc,-0.857
same,glycan array binding signal (z-score),[20],-0.467
same,glycan array binding signal (z-score),[21],-0.429
same,glycan array binding signal (z-score),[22],-0.076
same,glycan array binding signal (z-score),[23],2.11
same,glycan array binding signal (z-score),[24],-0.487
same,glycan array binding signal (z-score),[25],0.574
same,glycan array binding signal (z-score),[26],0.472
same,glycan array binding signal (z-score),[27],10.8
same,glycan array binding signal (z-score),[28],-0.11
same,glycan array binding signal (z-score),[29],2.25
same,glycan array binding signal (z-score),[30],-0.55
same,glycan array binding signal (z-score),[31],-0.216
same,glycan array binding signal (z-score),[32],0.696
same,glycan array binding signal (z-score),[33],3.78
same,glycan array binding signal (z-score),[34],0.805
same,glycan array binding signal (z-score),[35],-0.43
same,glycan array binding signal (z-score),Neu5Ac(b2-6)GalNAc,-0.387
same,glycan array binding signal (z-score),[36],-0.224

# — the supplement of paper PMC8728848
